Screening data deposited in PubChem BioAssay by Broad Institute.
The sample as a whole holds a higher share of hits than the screen did.
EZH2 inh = inhibitors of human EZH2/PRC2 methyltransferase; AID 651548; inhibition, % at 12.5 µM; PRC2 H3K27 methylation, DELFIA TRF, 1 h; 57,000 tested, 0.35% active;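 active = mean inhibition of replicates at least 50% and every single replicate also reaching 50%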;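 also: dimethyl H3K27 on biotinylated H3 21-44 peptide detected by antibody; plate controls were median neutral control wells for no effect and median positive control wells for full effect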
Target sequence (Q15910 whole entry, looked up): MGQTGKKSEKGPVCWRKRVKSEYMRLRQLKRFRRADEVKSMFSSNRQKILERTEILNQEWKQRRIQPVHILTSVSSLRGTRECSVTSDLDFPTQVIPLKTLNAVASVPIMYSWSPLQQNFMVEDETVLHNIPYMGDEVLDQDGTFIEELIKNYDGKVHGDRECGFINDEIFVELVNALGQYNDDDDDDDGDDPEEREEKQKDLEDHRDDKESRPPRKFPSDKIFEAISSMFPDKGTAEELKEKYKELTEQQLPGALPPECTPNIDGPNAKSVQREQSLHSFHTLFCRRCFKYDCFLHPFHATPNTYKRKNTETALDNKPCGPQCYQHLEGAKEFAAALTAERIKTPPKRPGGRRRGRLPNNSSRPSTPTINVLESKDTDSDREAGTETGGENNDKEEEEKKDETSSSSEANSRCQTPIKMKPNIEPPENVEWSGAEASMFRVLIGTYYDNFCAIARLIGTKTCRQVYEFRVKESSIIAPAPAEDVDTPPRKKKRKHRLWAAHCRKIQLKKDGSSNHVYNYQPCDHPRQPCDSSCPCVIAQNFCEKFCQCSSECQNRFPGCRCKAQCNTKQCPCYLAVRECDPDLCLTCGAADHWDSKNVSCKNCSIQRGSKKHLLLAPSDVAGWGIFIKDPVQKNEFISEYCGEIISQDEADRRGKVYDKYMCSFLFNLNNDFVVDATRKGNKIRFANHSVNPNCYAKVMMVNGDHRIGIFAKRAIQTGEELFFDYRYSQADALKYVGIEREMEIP
* marks the source's active call; other numbers are inactive results.

Screening CC1(C)CC[C@]2(C(=O)O[C@@H]3O[C@H](CO)[C@@H](O)[C@H](O)[C@H]3O)CC[C@]3(C)C(=CCC4[C@@]5(C)C[C@@H](O)[C@H](O)C(C)(C)C5CC[C@]43C)C2[C@@H]1O (stereo not given in full) returned EZH2 inh 68*.
Screening C[C@@H]1CN([C@@H](C)CO)S(=O)(=O)c2ccc(C#CCC3CCCC3)cc2O[C@H]1CN(C)Cc1cccc(C(=O)O)c1 returned EZH2 inh 62*.
For CO[C@H]1CN(C)C(=O)c2cc(NC(=O)NC(C)C)ccc2OC[C@@H](C)N(CCC(F)(F)F)C[C@@H]1C the results were EZH2 inh 2.
Screening O[C@@H]1[C@@H](O)[C@H](OC/C=C/c2ccccc2)O[C@H](CO[C@@H]2OC[C@H](O)[C@H](O)[C@H]2O)[C@H]1O returned EZH2 inh 90*.
For CCN(CC)c1ccc(/C=N/NC(=O)c2ccc(C(=O)NO)cc2)c(O)c1 the results were EZH2 inh -1.
Screening Cc1cccc(S(=O)(=O)NC(C(=O)O)C(C)C)c1 (stereo not given) returned EZH2 inh -5.
CC12CC(c3ccoc3)OC(=O)C1CCC1(C)C2C2OC(=O)C1(O)C1OC21 (stereo not given) was read as EZH2 inh 10.
O=C(COc1ccc2ccccc2c1)Nc1ccccc1C(=O)Nc1ccccc1 was read as EZH2 inh 1.
For Cc1cccc(N(CC(=O)Nc2ccc(I)cc2C)S(C)(=O)=O)c1 the results were EZH2 inh 6.
OC(CSc1nc2ccccc2s1)CC(O)c1ccccc1 (stereo not given) was read as EZH2 inh 3.
For COc1cc(Br)cc(/C=N/NC(=O)CCCCC(=O)NO)c1O the results were EZH2 inh 25.
Screening C[C@@H]1CN([C@@H](C)CO)C(=O)c2cc(NS(=O)(=O)c3cccs3)ccc2O[C@@H]1CN(C)Cc1ccccc1 returned EZH2 inh 1.
For CC(CC[C@]1(C)C2CCC=C(CO)[C@]2(C)CC[C@H]1C)CC(=O)O (stereo not given in full) the results were EZH2 inh 15.
COC(=O)CCCCCCC(=O)N/N=C/c1ccc(-c2ccccc2)c(F)c1 was read as EZH2 inh 60*.
For O=C(O)CCCCCCC(=O)N/N=C/c1ccc(F)cc1 the results were EZH2 inh 7.
Screening CO[C@H]1CN(C)C(=O)c2cc(NS(C)(=O)=O)ccc2OC[C@H](C)N(CC2CC2)C[C@H]1C returned EZH2 inh -2.
C[C@H]1CN([C@@H](C)CO)S(=O)(=O)c2ccc(-c3ccccc3)cc2O[C@H]1CN(C)Cc1cccc(F)c1 was read as EZH2 inh 35.
Screening CN(C)S(=O)(=O)N(CC(=O)O)c1ccccc1 returned EZH2 inh 16.
Cc1cc2c(cc1O[C@@H]1O[C@H](CO[C@@H]3OC[C@@H](O)[C@H](O)[C@H]3O)[C@@H](O)[C@H](O)[C@H]1O)C(=O)c1ccccc1C2=O was read as EZH2 inh -6.
C[C@H](CO)N1C[C@H](C)[C@@H](CN(C)Cc2ccc3c(c2)OCO3)Oc2ccc(NC(=O)CCC(F)(F)F)cc2CC1=O was read as EZH2 inh -5.
`COC(=O)c1ccccc1NC(=O)CCSc1ccc(C)cc1` gave EZH2 inh 54*.
Screening CC1CC[C@]2(C(=O)OC3OC(COC4OC(CO)C(O)C(O)C4O)C(O)C(O)C3O)CC[C@]3(C(=O)O)C(=CCC4[C@@]5(C)CC[C@H](OC6OC(C)C(O)C(O)C6O)C(C)(C)C5CC[C@]43C)C2C1C (stereo not given in full) returned EZH2 inh 71*.
For CC(C(=O)Nc1cccc2ccccc12)N(c1ccc(Cl)cc1)S(C)(=O)=O (stereo not given) the results were EZH2 inh -6.
For COc1ccc(C2CC(=O)c3c(O)cc(O[C@@H]4O[C@H](CO[C@@H]5O[C@@H](C)[C@H](O)[C@@H](O)[C@H]5O)[C@@H](O)[C@H](O)[C@H]4O)cc3O2)cc1 (stereo not given in full) the results were EZH2 inh 21.
COC(=O)[C@H](Cc1ccccc1)N1C(=O)O[C@H](Cc2ccccc2)[C@@H]1/C=C/C1CC1 was read as EZH2 inh 56*.
Screening Cn1c(Cc2ccccc2)nnc1Sc1ccc([N+](=O)[O-])cc1C(=O)N1CCOCC1 returned EZH2 inh -1.
`CCCC1=C(C(=O)OCC)C(c2cccnc2)n2ncnc2N1` (stereo not given) gave EZH2 inh -2.
C[C@H]1CN([C@@H](C)CO)C(=O)c2cccc(NC(=O)c3ccncc3)c2O[C@@H]1CN(C)Cc1ccc(Oc2ccccc2)cc1 was read as EZH2 inh 2.
Screening O=C(c1cnc2ccccn12)C(F)(F)SCc1c(Cl)cccc1Cl returned EZH2 inh 59*.
For Cc1cc(N)n(-c2ccc(Oc3ccccc3)cc2S(=O)(=O)O)n1 the results were EZH2 inh 10.
For CO[C@@H]1CN(C)C(=O)c2cc(NC(=O)NC(C)C)ccc2OC[C@H](C)N(C(=O)CC2CC2)C[C@@H]1C the results were EZH2 inh 8.
O=C1C[C@@H](c2ccccc2)Oc2cc(O)cc(O)c21 was read as EZH2 inh -14.
Screening O=C(Nc1cccc(Br)c1)C1CN(S(=O)(=O)c2ccccc2)CCN1S(=O)(=O)c1ccccc1 (stereo not given) returned EZH2 inh -20.
For CC1(C)CC[C@]2(C(=O)O[C@@H]3O[C@H](CO)[C@@H](O)[C@H](O)[C@H]3O)CC[C@]3(C)C(=CCC4[C@@]5(C)CC[C@H](OC6O[C@H](CO)[C@@H](O)[C@H](O[C@@H]7O[C@H](CO)[C@@H](O)[C@H](O)[C@H]7O)[C@H]6O)C(C)(C)C5CC[C@]43C)[C@@H]2C1 (stereo not given in full) the results were EZH2 inh -18.
Screening COc1ccccc1C(=O)Nc1ccc2c(c1)OC[C@@H](C)N(C)C[C@@H](C)[C@@H](OC)CN(C)C2=O returned EZH2 inh -7.
For O=C(CSc1nc2sc3c(c2c(=O)[nH]1)CCCC3)N(c1ccccc1)c1ccccc1 the results were EZH2 inh 31.
For CCOC(=O)c1c(CSc2nc(C)cc(C)n2)nc2c3ccccc3ccn12 the results were EZH2 inh -5.
For CN(CC(=O)Nc1cccc(Cl)c1)S(=O)(=O)c1ccc2ccccc2c1 the results were EZH2 inh 42.
For CC1(OC(=O)/C=C/c2ccccc2)CC(O)C2C=COC(OC3OC(CO)C(O)C(O)C3O)C21 (stereo not given) the results were EZH2 inh 12.
For CC(C)(C)C1CCc2c(sc(NC(=O)CSc3n[nH]c(-c4ccncc4)n3)c2C#N)C1 (stereo not given) the results were EZH2 inh 42.
`COCC(=O)Nc1ccc2c(c1)[C@@H]1C[C@H](CC(=O)NCC(F)(F)F)O[C@H](CO)[C@@H]1O2` gave EZH2 inh 16.
COc1ccc(-c2cc(=O)c3c(O)c(OC)c(O[C@H]4O[C@H](CO[C@@H]5O[C@@H](C)[C@H](O)[C@@H](O)[C@H]5O)[C@@H](O)[C@H](O)[C@H]4O)cc3o2)cc1 was read as EZH2 inh -1.
For Cc1ccc(F)c(NC(=O)CSc2nnc(C)s2)c1 the results were EZH2 inh 6.
For CCCNC(=O)N(C)C[C@@H]1Oc2ncc(-c3ccc(F)cc3)cc2C(=O)N([C@H](C)CO)C[C@H]1C the results were EZH2 inh -6.
For CCCCCCCC/C=C/CCCCCCCC(=O)NCCc1ccc(O)c(O)c1 the results were EZH2 inh 68*.
For C[C@@H]1CN([C@H](C)CO)C(=O)c2cc(C#Cc3ccncc3)cnc2O[C@H]1CN(C)CC1CCOCC1 the results were EZH2 inh 100*.
Screening COC(=O)COc1c(Br)cc(C2C3=C(CCCC3=O)NC3=C2C(=O)CCC3)cc1OC returned EZH2 inh 9.
Screening Cc1ccc(NC(=O)C(=O)NCCc2c[nH]c3ccccc23)cc1Cl returned EZH2 inh 2.
For O=C(CCCCCCC(=O)Nc1ccccc1O)N/N=C/c1ccc2c(c1)OCCO2 the results were EZH2 inh 8.
Screening O=C(Cc1ccncc1)NCC[C@H]1CC[C@H](NC(=O)Nc2ccc(F)cc2)[C@@H](CO)O1 returned EZH2 inh -9.
For O=C(C1=C[C@H](c2csc3ccccc23)C[C@H](OCCCCO)O1)N1CCCCCCC1 the results were EZH2 inh 4.
C[C@@H]1CN([C@@H](C)CO)C(=O)c2cccc(NC(=O)C3CCOCC3)c2O[C@H]1CN(C)CC1CCCCC1 was read as EZH2 inh -4.
